Measured values taken from PubChem BioAssay AID651789 (National Center for Advancing Translational Sciences (NCATS), 2012).
Inconclusive results are not listed. Where a call stands in place of a potency, no number is given. Active and inactive are the calls of the source. The call rests on the fitted dose curve; in most records, active means well fitted inhibition curve with a large enough effect; inconclusive means small, poorly fitted or top-dose-only effect; inactive means no such curve, though single readings can be large or run the other way.

Test: Acumen qHTS Assay for Inhibitors of the mTORC1 Signaling Pathway in WT MEF Cells: Hit Validation; further: nearly all actives have a fitted effect of over 60% in size
Conditions: Acumen imaging; series mostly up to 37.3 µM
Outline: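 Read-out is immunofluorescent phospho-rpS6 (Ser235/236) normalised to PI-stained cell number, reported as % active cells using a 7.5 nM rapamycin threshold. Cells: WT or Tsc2-/-, p53-/- MEFs, compound-exposed 24 h at 37C; PI count also tracks viability.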
Potency means the concentration at half of the fitted maximal effect.

Row | SMILES | Potency
1 | CCCOCc1cc(CN2CCN(c3ccccc3OC)CC2)c(O)c2ncccc12 | 1.47 µM (active)
2 | CCOc1ccc(NC(=O)CSc2oc(-c3ccc(F)cc3)nc2S(=O)(=O)c2ccc(C)cc2)cc1 | 2.33 µM (active)
3 | COc1cc(C(=O)n2nc(C)c(Sc3ccc(Cl)cc3)c2C)cc(OC)c1OC | inactive
4 | O=C(Nc1ccccc1)N(Cc1cccc(Cl)c1)c1ccccn1 | inactive
5 | Cc1ccc(C(C)C)c(OCC(=O)Nc2cc(-c3nc4ccccc4[nH]3)ccc2C)c1 | inactive
6 | Cc1cc(C)c(NC(=O)C2CCN(c3nc4ccccc4n4cccc34)CC2)c(C)c1 | inactive
7 | CCN(CC)CCCNc1sc(S(=O)(=O)c2ccccc2)nc1S(=O)(=O)c1ccc(Cl)cc1 | 16.5 µM (active)
8 | COc1ccc(NC(=O)CSc2nc3ccccc3n2Cc2cccc(OC)c2)cc1 | inactive
9 | Cc1ccc(C(=O)c2cn(CC(=O)NCc3ccccc3Cl)c3nc(C)ccc3c2=O)cc1 | inactive
10 | COc1ccccc1C(=O)Nc1ccc2nc(N3CCC(C)CC3)cc(C)c2c1 | inactive
11 | Cc1ccc2nc(/C(C#N)=C/c3ccc(-c4ccc(F)cc4F)o3)[nH]c2c1 | 4.14 µM (active)
12 | O=C(NCCc1ccc(Cl)cc1)C(=O)NCC(c1cccs1)S(=O)(=O)c1cccs1 (stereo not given) | inactive
13 | COc1ccc(CC(=O)Nc2sc3c(c2C(=O)Nc2ccccc2)CCCCC3)cc1 | 13.1 µM (active)
14 | Cc1oc(-c2ccccc2F)nc1Cn1c(SCc2cccc(Cl)c2)nc2ccncc21 | inactive
15 | COc1ccc(Cn2c(C(=O)O)c(CNCc3ccccc3F)c3ccc(OC)cc32)cc1 | inactive
16 | Cc1ccc(NC(=O)Nc2cccs2)c(C)c1 | inactive
17 | CCc1ccccc1NC(=O)CSCc1cnn(-c2ccccc2)c1-n1cccc1 | inactive
18 | Cc1c(C2=CCN(S(=O)(=O)c3ccc(Br)cc3)CC2)c2ccccc2n1CC(=O)N1CCCC1 | inactive
19 | COc1ccccc1NC(=O)CSc1ccc(-c2ccccn2)nn1 | inactive
20 | O=C(C1CCN(c2nc3ccccc3[nH]2)CC1)N1CCN(c2cccc(Cl)c2)CC1 | inactive

Row | SMILES | Potency
21 | COc1ccc(CCNC(=O)C(C)n2nc(C)c3sc4ccccc4c3c2=O)c(OC)c1 (stereo not given) | inactive
22 | CCCCCCCCCCCCCCC[C@H](O)[C@@H](N)CO | inactive
23 | Cc1ccc(NC(=O)CCNS(=O)(=O)c2cccc3nonc23)cc1Cl | inactive
24 | CCc1ccc(CNc2ncc(-c3cccc(OC)c3)n2C)cc1 | inactive
25 | COc1ccc(OC)c(NC(=O)c2nc(S(=O)(=O)Cc3ccc(F)cc3)ncc2Cl)c1 | 3.29 µM (active)
26 | CCOC(=O)c1ccc(NC(=O)c2nc(S(=O)(=O)Cc3ccccc3)ncc2Cl)cc1 | 6.56 µM (active)
27 | Cc1nn(C(C)C(=O)NC2CCCCC2)c(=O)c2c1sc1ccccc12 (stereo not given) | inactive
28 | Cn1nc(-c2ccc(OCC(=O)Nc3ccccc3)cc2)c2ccccc2c1=O | inactive
29 | CCN1CCOC(=O)C1CC(=O)Nc1cc(C)ccc1OC (stereo not given) | 16.5 µM (active)
30 | CCN1CCN(C(=O)Cn2ncc3c4ccccc4n(Cc4c(C)cc(C)cc4C)c3c2=O)CC1 | 5.21 µM (active)
31 | COc1cccc(-n2c(-c3ccc(C)cc3)cc3c2CC(C)(C)CC3=O)c1 | inactive
32 | CCC(Sc1nncn2c1cc1oc(C)cc12)C(=O)Nc1ccc(F)cc1 (stereo not given) | inactive
33 | CCOC(=O)C(Cc1c[nH]c2ccccc12)NC(=O)COc1ccc(Cl)cc1 (stereo not given) | inactive
34 | Cc1ccc(-c2nc3sccn3c2Nc2ccc(C)c(C)c2)cc1 | inactive
35 | Cc1cc(OCC(=O)Nc2cc(-c3nc4ccccc4[nH]3)ccc2C)ccc1Cl | inactive
36 | COc1ccc(Cn2c(C(=O)O)c(CNCc3ccc(SC)cc3)c3ccc(OC)cc32)cc1 | inactive
37 | Cc1ccc(CN2C(=O)C(=O)c3cc(Br)cc(C)c32)cc1 | inactive
38 | O=C(CCOc1ccccc1)N(Cc1cccnc1)c1nc2c(F)cccc2s1 | 13.1 µM (active)
39 | COc1ccc(CNC(=O)C2CCN(c3nc4ccc(C)cc4[nH]3)CC2)cc1 | inactive
40 | COc1cc(C2CC(=O)Nc3cc4c(cc32)OCCO4)cc(Br)c1OC (stereo not given) | 0.0521 µM (active)
